High-throughput results as filed in PubChem BioAssay.
Shown are actives, neighbours in structure and some others; about 2.9% of the full set was active somewhere.
D3 antag – blocks the human D3 dopamine receptor. 360,000 compounds, 2.5% hits. D3R cells, DiscoveRx beta-arrestin luminescence, antagonist mode; stronger effect = lower value. P35462. max response, negative = inhibition, %; in the data active = max response below about -50%; inconclusive = no clear call, values can overlap the other calls
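Cells plated overnight at 1500 cells/well, then exposed to library compounds with dopamine controls for 90 minutes at 37 degrees C. DiscoveRx reagent added for 30–60 minutes at room temperature; luminescence read, quantitative HTS format.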
DRD3 agonist – D3 dopamine receptor (human) agonism. P35462. D3R DiscoveRx beta-arrestin cells, luminescence, 90 min. max activation, %. 410,000 compounds, 0.58% hits. AID 652048; in the data active = max activation above about 30%
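Cells at 1500/well, incubated overnight, then treated with pinned compounds (dopamine as control) for 90 min at 37 degrees C. DiscoveRx reagent added for 30 - 60 minutes at room temperature; luminescence read.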
B2AR arrestin – recruits beta-arrestin to the human beta2-adrenergic receptor; P07550; beta-arrestin recruitment to beta2AR, cell-based reporter; Potency, µM (top dose mostly 46.1 µM), usual class: activators; 330,000 compounds, 0.02% hits; active = well fitted activation curve with a large enough effect; inconclusive = small, poorly fitted or top-dose-only effect; note: nearly all actives have a fitted effect of over 65% in size
Target sequence (P07550 whole entry, looked up): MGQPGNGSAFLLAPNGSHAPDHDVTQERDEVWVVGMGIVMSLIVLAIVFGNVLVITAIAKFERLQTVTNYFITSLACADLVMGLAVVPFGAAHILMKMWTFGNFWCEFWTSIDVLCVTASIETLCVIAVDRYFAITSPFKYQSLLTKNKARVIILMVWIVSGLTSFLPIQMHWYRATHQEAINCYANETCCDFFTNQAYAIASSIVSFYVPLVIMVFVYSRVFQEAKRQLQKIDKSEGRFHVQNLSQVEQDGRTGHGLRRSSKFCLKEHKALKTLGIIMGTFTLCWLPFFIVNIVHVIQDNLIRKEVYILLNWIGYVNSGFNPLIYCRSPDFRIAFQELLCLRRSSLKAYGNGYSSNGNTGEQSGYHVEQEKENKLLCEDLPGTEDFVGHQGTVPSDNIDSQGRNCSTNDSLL
TSHR antagonist – antagonists of human thyroid stimulating hormone receptor | P16473 | TSHR-expressing cells, TSH-stimulated cAMP HTRF, 2 h; stronger effect = lower value | activity change, negative = inhibition, % at 11.5 µM | 330,000 compounds, 0.2% hits | AID 504810;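 active = activity change below a set negative limit, meaning inhibition stronger than a set level, cut at about -70% in these data; inconclusive = activity change between two set negative limits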
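TSHR-expressing cells, 200/well, pre-treated with compound, then stimulated with EC80 TSH (4nM final) for 2 hours at 37 deg C. cAMP measured by competitive HTRF: anti-cAMP cryptate antibody in lysis buffer plus cAMP-d2, read after 30 minutes at room temperature.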
Numbers stand for hits; . = inactive; ? = inconclusive; / = not tested or not shown.

SMILES	D3 antag	DRD3 agonist	B2AR arrestin	TSHR antagonist
CN1/C(=C/C=C/c2n(C)c3cc([N+](=O)[O-])c([N+](=O)[O-])cc3[n+]2C)C(C)(C)c2ccccc21	-57.2	.	/	/
Cc1ccc(NC(=O)COc2ccc(-c3nn(C)c(=O)c4ccccc34)cc2)c(C)c1	/	.	/	/
COc1ccc(Cn2c(O)c(C=Nc3ccccc3)c3ccccc3c2=O)cc1	.	.	.	.
COc1ccc(C(CC(=O)Nc2cc(Cl)c(OC)cc2OC)N2Cc3ccccc3C2=O)cc1 (stereo not given)	/	46.6	/	/
Cc1cccc(N(CC(=O)Nc2ccc(CC#N)cc2)S(C)(=O)=O)c1	.	.	.	.
Cc1ccc(NC(=O)c2cc(-c3cc(Cl)ccc3O)n[nH]2)cc1C	.	.	.	.
CC1=C(c2ccc(C(C)C)cc2)S(=O)(=O)NC1=NCc1ccccc1Br	/	.	/	/
CC(C)c1ccc(C(C)NC(=O)C2CCCC2)cc1 (stereo not given)	.	31.0	.	.
CN(CCNC(=O)c1cccc(N2CCCC2=O)c1)Cc1ccccc1	-58.4	.	.	.
OCCNCCCOc1ccc(Cl)cc1Br	-64	.	.	.
COc1cc(NC(=O)C(CC(C)C)NS(=O)(=O)c2ccc3c(c2)CCCC(=O)N3)cc(OC)c1 (stereo not given)	/	.	/	/
COc1cccc(OCC(O)CN2CCN(c3ccccc3)CC2)c1 (stereo not given)	?	30.8	.	.
COc1ccc(-c2nnc3ccc(SC)nn23)cc1	-86.3	.	.	.
COc1ccccc1/C=C/CN1CCN(Cc2ccc(C)o2)C(CCO)C1 (stereo not given)	-77.2	.	.	.
C/C(=N\NC(=O)c1ccc(Cl)cc1)c1ccccn1	-105.8	.	.	.
COC(=O)c1c(NC(=O)c2cc3nc(-c4ccc(Br)cc4)cc(C(F)(F)F)n3n2)sc2c1CCCC2	/	.	/	/
CCCCNC(=O)CO/N=C(\C)c1cc2ccccc2o1	.	.	.	.
CCc1ccc(C2C(C#N)=C(N)C(C#N)(C#N)C3=CCC(C(C)(C)C)CC32)cc1 (stereo not given)	-93.4	.	.	.
CC(=O)Nc1ccc(NC(=O)C2Cc3c(-c4ccc(Cl)cc4)ccnc3O2)cc1 (stereo not given)	.	.	/	/
COc1cc(CCNC(=O)c2ccccc2NC(=O)C2=C(C)OCCS2)cc(OC)c1OC	.	.	.	.
CC1(C)CC(=O)C(C=Nc2ccc(C(=O)c3ccccc3)cc2N=CC2=C(O)CC(C)(C)CC2=O)=C(O)C1	-118	.	.	.
CCOc1ccc(NC(=O)c2cc(=O)c3cc(CC)ccc3o2)cc1	/	.	/	/
COc1ccc(N/C(=N\c2nc(C)cc(C)n2)NC(C)=O)cc1OC	.	.	.	.
COc1ccccc1N1CCN(C(=O)Cn2c(=O)nc(-c3ccccc3)c3cc(Cl)ccc32)CC1	/	.	/	/
CCOC(=O)CS(=O)(=O)c1nc(-c2ccc(F)cc2)cc(C(F)(F)F)n1	-63.9	.	.	.
SMILES	D3 antag	DRD3 agonist	B2AR arrestin	TSHR antagonist
Cc1ccc(C)c(OCC(O)CN2CCc3ccccc3C2)c1C (stereo not given)	-115.1	.	.	.
Cc1cc(C)nc(SCC(=O)N2CCOCC2)n1	-53.5	.	.	.
O=C1CCN(CCc2ccccc2)CCN1[C@H](CSc1ccc(Br)cc1)Cc1ccccc1	-56.9	.	.	.
CCOc1ccc(N2C(=O)CC(N3CCN(C(=O)c4ccco4)CC3)C2=O)cc1 (stereo not given)	.	.	.	.
Cc1cc(C)c(C(=O)N2CCCC(N3CCN(c4cccc(C(F)(F)F)c4)CC3)C2)o1 (stereo not given)	-54.4	.	.	.
Cc1ccc(C2CC(=O)Nc3c2c(C)nn3-c2nc(C)cc(C)n2)c(C)c1 (stereo not given)	/	.	/	/
O=C(O)CN(CC(=O)O)CC(=O)O	-73	.	/	/
CCCCCCCC(=O)CC[C@@H]1[C@@H](C/C=C\CCCC(=O)OC(C)C)[C@@H](O)C[C@H]1O	/	.	/	/
O=C(Nc1ccc(C(F)(F)F)cc1Cl)c1ccc(Cn2cc(Br)cn2)o1	-75.3	.	/	/
CCCN(CCC)CCCNC(=O)c1cc2c(-c3ccc(OC)c(OC)c3)nn(C)c2s1	-91.7	.	.	.
Cc1cc(C)n(-c2nc(C)c(C)c(=O)n2CC(=O)Nc2ccc(OC(F)(F)F)cc2)n1	/	.	/	/
O=C(NCCN1CCN(c2ccccc2)CC1)C1CCN(S(=O)(=O)N2CCOCC2)CC1	.	63.2	.	.
CC(CN1CCN(CC(C)C(=O)c2ccccc2)CC1)C(=O)c1ccccc1 (stereo not given)	-59.5	.	/	/
CC(Oc1ccccc1)C(=O)Nc1cccc(-c2cn3cccnc3n2)c1 (stereo not given)	/	.	/	/
COc1ccc(NC(=O)C(=O)NCC2(c3ccccc3)CCCC2)c(OC)c1	/	.	/	/
